In PubChem BioAssay (NCATS):
Results filed as inconclusive are left out. Some of the results follow. A call without a number means that no potency is given here. Calls of active or inactive are those of the source. Unless noted, calls follow the shape of the dose curve; as a rule, active = well fitted curve in the direction sought with a large enough effect; inconclusive = small, poorly fitted or top-dose-only effect, or another doubt; inactive = no such curve, though single readings can be large; an effect the other way counts as inactive or inconclusive.

How the values were obtained:
[1] = Cytometric Cell-Based qHTS for Inhibitors of the mTORC1 Signaling Pathway in MEF (Tsc2-/-, p53-/-) Cells (AID 2660);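 also: Tsc2 and p53 null MEFs carrying empty vector with compound for 24 h; percent of cells above a phospho-rpS6 to PI ratio cutoff in each well; series mostly up to about 38 µM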
Summary of the method: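 Immunofluorescence qHTS of rpS6 Ser235/236 phosphorylation: MEFs (Tsc2-/-, p53-/-) treated 24 h, 37 C, in DMEM + 10% FBS. Alexa-488 signal normalized to PI count, referenced to rapamycin (7.5 nM) and DMSO; PI cell number recorded for viability.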

[2] = High Content Imaging Cell-Based qHTS for Inhibitors of the mTORC1 Signaling Pathway in MEF (Tsc2-/-, p53-/-) Cells (AID 2666);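 also: percent of cells scored positive for phospho-rpS6 Ser235/236 immunostaining by imaging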
Summary of the method: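 MEF Tsc2-/- p53-/- (empty vector), DMEM/10% FBS; cpd 24 h 37 °C; PFA fix, Alexa-488 p-rpS6 S235/236 Ab, Hoechst; imaged; rapamycin-defined inhibition; % positive cells/well.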

[3] = High Content Imaging Cell-Based qHTS for Inhibitors of the mTORC1 Signaling Pathway in MEF Cells (AID 2667);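 also: Tsc2-/- p53-/- MEFs stably re-expressing wild-type Tsc2 exposed 24 h; series mostly up to about 38 µM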
Summary of the method: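 Read-out is the share of phospho-rpS6-positive cells per well, from Hoechst-normalized Alexa-488 Ser235/236 staining imaged on IN Cell. Cells: WT Tsc2-expressing Tsc2-/-, p53-/- MEFs exposed to compound for 24 hrs.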

[4] = Cytometry Cell-Based qHTS for Inhibitors of the mTORC1 Signaling Pathway in MEF cells (AID 2668);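 also: Tsc2-/- p53-/- mouse embryonic fibroblasts stably re-expressing wild-type Tsc2; percent cells positive for phospho-rpS6 Ser235/236 relative to propidium iodide stain; series mostly up to about 38 µM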
Summary of the method: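 Pathway inhibition in WT Tsc2-rescued Tsc2-/-, p53-/- MEFs is measured as the Alexa-488 phospho-rpS6 to propidium iodide intensity ratio after 24 hrs of compound at 37 degree Celsius. PI-stained cell number gives viability.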

[5] = Validation screen for small molecules that induce DNA re-replication in MCF 10A normal breast cells (AID 463097); also: nearly all actives have a fitted effect of over 60% in size; also: potency is read from the fitted curve at half-maximal effect
Summary of the method: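 DNA re-replication was detected as a rise in nuclei with elevated Hoechst fluorescence after a 48 hr compound exposure of MCF 10A cells at 37 C.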

[6] = target: Ubiquitin carboxyl-terminal hydrolase 2 (Homo sapiens) (UniProt O75604); test: qHTS Validation Assay for Inhibitors of Ubiquitin-specific Protease USP2a Using CHOP2 as the Reporter (AID 463106)
Sequence of Ubiquitin carboxyl-terminal hydrolase 2 (Homo sapiens) (O75604 whole entry, looked up): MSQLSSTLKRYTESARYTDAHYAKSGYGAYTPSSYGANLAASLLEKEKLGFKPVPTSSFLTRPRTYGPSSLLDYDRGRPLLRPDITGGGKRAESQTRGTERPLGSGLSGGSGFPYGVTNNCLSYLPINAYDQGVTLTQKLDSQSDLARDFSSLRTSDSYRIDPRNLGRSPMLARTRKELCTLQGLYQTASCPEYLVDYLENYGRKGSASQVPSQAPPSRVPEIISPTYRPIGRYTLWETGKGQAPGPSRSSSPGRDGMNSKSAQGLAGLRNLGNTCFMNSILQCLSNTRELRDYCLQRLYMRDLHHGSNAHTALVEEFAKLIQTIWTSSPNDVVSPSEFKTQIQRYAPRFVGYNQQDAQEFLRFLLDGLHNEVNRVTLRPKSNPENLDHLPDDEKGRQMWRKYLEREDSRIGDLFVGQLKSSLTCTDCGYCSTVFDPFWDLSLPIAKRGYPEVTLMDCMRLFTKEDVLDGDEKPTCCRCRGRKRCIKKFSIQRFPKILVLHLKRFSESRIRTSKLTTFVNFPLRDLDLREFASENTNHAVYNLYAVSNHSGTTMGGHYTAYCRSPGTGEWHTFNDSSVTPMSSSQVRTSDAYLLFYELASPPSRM
Summary of the method: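 Fluorescence read-out at Ex 485nm/Em 531nm after 60min RT, following addition of 25nM Ub-CHOP2 plus 25nM reporter substrate to USP2 core (10nM) pretreated 30min with compound. Data normalized to NEM full inhibition; concentration-response curves fitted.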

[7] = target: DNA polymerase III PolC-type (Bacillus subtilis (strain 168)) (UniProt P13267); test: qHTS Validation Assay for the Inhibitors of DNA Replication in Gram-Positive Bacteria (AID 485295); also: potency is read from the fitted curve at half-maximal effect
Sequence of DNA polymerase III PolC-type (Bacillus subtilis (strain 168)) (P13267 whole entry, looked up): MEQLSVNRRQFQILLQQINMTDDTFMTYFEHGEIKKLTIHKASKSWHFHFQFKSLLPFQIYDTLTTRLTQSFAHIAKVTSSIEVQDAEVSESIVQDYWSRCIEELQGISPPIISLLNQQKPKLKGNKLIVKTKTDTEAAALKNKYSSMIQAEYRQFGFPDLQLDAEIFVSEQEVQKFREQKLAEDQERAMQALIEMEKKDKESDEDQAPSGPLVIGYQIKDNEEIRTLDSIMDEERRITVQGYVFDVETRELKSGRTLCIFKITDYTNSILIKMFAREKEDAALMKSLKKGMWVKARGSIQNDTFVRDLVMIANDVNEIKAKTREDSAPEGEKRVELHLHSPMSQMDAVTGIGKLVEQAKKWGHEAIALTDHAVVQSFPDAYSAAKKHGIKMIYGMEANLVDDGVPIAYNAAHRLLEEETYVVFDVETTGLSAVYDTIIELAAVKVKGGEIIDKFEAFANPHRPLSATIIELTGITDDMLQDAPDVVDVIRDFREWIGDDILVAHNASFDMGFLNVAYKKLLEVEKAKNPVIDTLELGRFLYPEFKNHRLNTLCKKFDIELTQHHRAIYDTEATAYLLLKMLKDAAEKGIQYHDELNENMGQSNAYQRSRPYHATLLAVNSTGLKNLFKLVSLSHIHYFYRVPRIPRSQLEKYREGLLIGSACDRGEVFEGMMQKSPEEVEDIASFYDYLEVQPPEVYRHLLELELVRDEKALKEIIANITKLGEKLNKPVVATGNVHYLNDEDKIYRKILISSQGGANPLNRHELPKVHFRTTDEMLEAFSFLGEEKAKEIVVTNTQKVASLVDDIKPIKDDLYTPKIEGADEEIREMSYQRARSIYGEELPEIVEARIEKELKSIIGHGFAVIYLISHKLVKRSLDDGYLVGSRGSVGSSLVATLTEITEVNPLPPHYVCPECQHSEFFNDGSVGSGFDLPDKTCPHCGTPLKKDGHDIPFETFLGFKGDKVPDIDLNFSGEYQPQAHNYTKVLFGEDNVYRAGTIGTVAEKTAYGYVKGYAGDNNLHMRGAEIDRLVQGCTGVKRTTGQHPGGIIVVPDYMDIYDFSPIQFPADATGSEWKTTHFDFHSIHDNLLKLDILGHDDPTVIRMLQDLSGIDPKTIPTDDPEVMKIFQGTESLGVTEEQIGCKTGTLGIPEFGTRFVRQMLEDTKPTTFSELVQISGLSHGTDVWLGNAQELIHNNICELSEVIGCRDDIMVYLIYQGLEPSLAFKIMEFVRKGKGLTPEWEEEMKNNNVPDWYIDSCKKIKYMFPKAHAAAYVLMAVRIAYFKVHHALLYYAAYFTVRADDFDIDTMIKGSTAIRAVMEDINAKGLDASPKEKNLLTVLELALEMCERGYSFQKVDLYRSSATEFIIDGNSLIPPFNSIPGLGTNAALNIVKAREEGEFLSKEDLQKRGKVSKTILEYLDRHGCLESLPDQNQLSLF
Summary of the method: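 Primed replication of single-stranded M13Gori by a four-protein B. subtilis holoenzyme is measured at room temperature. Double-stranded product is quantified by PicoGreen fluorescence after an EDTA stop; inhibition is scaled between DMSO and EDTA controls.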

[8] = target: Tumor susceptibility gene 101 protein (Homo sapiens) (UniProt Q99816); test: qHTS Validation Assay for Iinhibitors of HIV-1 Budding by Blocking the Interaction of PTAP/TSG101 (AID 485342; calls by dose curve)
Sequence of Tumor susceptibility gene 101 protein (Homo sapiens) (Q99816 whole entry, looked up, the tested form may be a part): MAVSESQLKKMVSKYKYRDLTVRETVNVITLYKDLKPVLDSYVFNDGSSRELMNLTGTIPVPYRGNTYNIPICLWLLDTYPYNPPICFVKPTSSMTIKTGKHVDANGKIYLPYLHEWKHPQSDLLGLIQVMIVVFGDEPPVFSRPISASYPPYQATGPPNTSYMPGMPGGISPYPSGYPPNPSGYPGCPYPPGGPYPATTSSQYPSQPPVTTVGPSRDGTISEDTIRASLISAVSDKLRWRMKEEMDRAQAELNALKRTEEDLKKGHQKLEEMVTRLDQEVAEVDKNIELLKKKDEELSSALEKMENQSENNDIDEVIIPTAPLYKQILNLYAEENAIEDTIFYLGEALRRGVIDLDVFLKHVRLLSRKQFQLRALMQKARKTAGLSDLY
Summary of the method: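 Fluorescence anisotropy measured PTAP-Tsg101 interaction. Final concentrations were 10 uM protein domain and 50 nM labeled peptide, equilibrated 20 min at room temperature.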

[9] = qHTS Validation Assay to Find Inhibitors of Chronic Active B-Cell Receptor Signaling (AID 485345; active = well fitted curve in the direction sought with a large enough effect in the main read-out, with a control signal flat, not every such curve was filed as active)
Summary of the method: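 TMD8 ABC-DLBCL cells stably carrying doxycycline-inducible IkappaBalpha–green luciferase fusion plus unfused red luciferase; compounds 46 uM to 3 nM, 4 h at 37C with doxycycline. Corrected green/red luminescence ratio normalized to 10 uM MG-132 and basal cell wells; curves fitted.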

[10] = target: DNA repair nuclease/redox regulator APEX1 (Homo sapiens) (UniProt P27695); test: Confirmation qHTS Assay for Inhibitors of the Human Apurinic/apyrimidinic Endonuclease 1 (APE1) (AID 2572);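 also: fluorescence gain from purified APE1 cutting a TAMRA/BHQ-2 THF abasic duplex; nearly all actives have a fitted effect of over 30% in size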
Sequence of DNA repair nuclease/redox regulator APEX1 (Homo sapiens) (P27695 whole entry, looked up): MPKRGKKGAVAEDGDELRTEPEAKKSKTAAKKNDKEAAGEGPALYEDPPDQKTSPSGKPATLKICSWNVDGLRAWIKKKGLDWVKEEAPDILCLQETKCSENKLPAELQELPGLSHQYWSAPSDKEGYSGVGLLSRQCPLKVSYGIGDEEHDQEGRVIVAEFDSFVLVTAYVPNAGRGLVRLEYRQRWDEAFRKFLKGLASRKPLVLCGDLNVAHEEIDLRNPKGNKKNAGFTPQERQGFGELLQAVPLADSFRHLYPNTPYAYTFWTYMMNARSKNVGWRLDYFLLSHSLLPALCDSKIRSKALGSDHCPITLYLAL
Summary of the method: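 APE1 preincubated 15 min RT with compound; 50 nM TAMRA/BHQ-2 THF-abasic duplex added; kinetic fluorescence, 3 reads at 60 s intervals, Ex 525/Em 598; progress = read 3 minus read 1.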

SMILES	outcome [1]	Potency [2]	Potency [3]	Potency [4]	Potency [5]	Potency [6]	Potency [7]	outcome [8]	outcome [9]	outcome [10]
C[N+](C)(C)CC=O	inactive	inactive	inactive	inactive	inactive	inactive	inactive	inactive	inactive	
COc1ccccc1N1CCN(CCCCN2C(=O)c3ccccc3C2=O)CC1	inactive	inactive	inactive	inactive	inactive	inactive	inactive	inactive		
CC(=O)NCCc1c[nH]c2ccc(O)cc12	inactive	inactive	inactive	inactive	inactive	inactive	inactive	inactive	inactive	
C[C@@H](NCCc1ccc(O)cc1)[C@@H](O)c1ccc(O)cc1	inactive	inactive	inactive	inactive	inactive	inactive	inactive	inactive	inactive	
CCCCC[C@H](CC(=O)NO)C(=O)N[C@H](C(=O)N1CCC[C@H]1CO)C(C)C	inactive	inactive	inactive	inactive	inactive	inactive	inactive	inactive		
N[C@@H](CCCC(=O)O)C(=O)O	inactive	inactive	inactive	inactive	inactive	inactive	inactive	inactive	inactive	
O=c1[nH]c2cc(Cl)ccc2c(O)c1-c1ccc(Oc2ccccc2)cc1	inactive	inactive	inactive	inactive	inactive	inactive	inactive	inactive		
N[C@@H](Cc1ccc(F)cc1)C(=O)O	inactive	inactive	inactive	inactive	inactive	inactive	inactive	inactive		
N=C(N)c1ccc(N)cc1	inactive	inactive	inactive	inactive	inactive	inactive	inactive	inactive	inactive	
O=c1cc(O)cc(/C=C/c2ccc(O)c(O)c2)o1	inactive	inactive	inactive	inactive	inactive	inactive	21.2 µM (active)	inactive		
NC(N)=[N+]1CCc2ccccc2C1	inactive	inactive	inactive	inactive	inactive	inactive	inactive	inactive	inactive	
CN1C2CCC1CC(OC(c1ccccc1)c1ccccc1)C2 (stereo unspecified)	inactive	inactive	inactive	inactive	inactive	inactive	inactive	inactive	inactive	
O=C(O)/C(=C/c1c(C(=O)O)[nH]c2cc(Cl)cc(Cl)c12)c1ccccc1	inactive	inactive	inactive	inactive	inactive	inactive	inactive	inactive		
C#CCn1c(=O)c2c(ncn2C)n(C)c1=O	inactive	inactive	inactive	inactive	inactive	inactive	inactive	inactive		
Cc1ccc2c(c1)C(N1CCN(C)CC1)=Nc1cccnc1N2	inactive	inactive	inactive	inactive	inactive	inactive	inactive	inactive		
COc1ccc2c(c1)CCC1C2CC[C@@]2(C)C1CC[C@@H]2NCCCCCCN1C(=O)C=CC1=O (stereo partly specified)	inactive	inactive	inactive	inactive	inactive	inactive	inactive	inactive	inactive	
CC(N)(Cc1ccc(O)cc1)C(=O)O (stereo unspecified)	inactive	inactive	inactive	inactive	inactive	inactive	inactive	inactive	inactive	
CC(C)Cn1c(=O)n(C)c(=O)c2[nH]cnc21	inactive	inactive	inactive	inactive	inactive	inactive	inactive	inactive		
COc1cccc(OC)c1OCCNCC1CSc2ccccc2O1 (stereo unspecified)	inactive	inactive	inactive	inactive	inactive	inactive	inactive	inactive		
O=C(O)/C=C/c1cnc[nH]1	inactive	inactive	inactive	inactive	inactive	inactive	inactive	inactive	inactive	
O=C(O)c1cc(=O)cc(C(=O)O)[nH]1	inactive	inactive	inactive	inactive	inactive	inactive	inactive	inactive	inactive	
COc1cc(N)c(Cl)cc1C(=O)OCCN1CCCCC1	inactive	inactive	inactive	inactive	inactive	inactive	inactive	inactive	inactive	
CC1=C(C(=O)O)N2C(=O)[C@@H](NC(=O)C(N)C3=CCC=CC3)[C@H]2SC1 (stereo partly specified)	inactive	inactive	inactive	inactive	inactive	inactive	inactive	inactive	inactive	
NCC(O)c1ccc(O)c(O)c1 (stereo unspecified)	inactive	inactive	inactive	inactive	inactive	inactive	inactive	inactive	inactive	
CCCCOc1cc(CC2CNC(=O)N2)ccc1OC (stereo unspecified)	inactive	inactive	inactive	inactive	inactive	inactive	inactive	inactive		
COc1ccc2c(c1)c(CC(=O)O)c(C)n2C(=O)c1ccccc1	inactive	inactive	inactive	inactive	inactive	inactive	inactive	inactive	inactive	
CNc1ncnc2c1ncn2[C@H]1C[C@H](OP(=O)(O)O)[C@@H](COP(=O)(O)O)O1	inactive	inactive	inactive	inactive	inactive	inactive	inactive	inactive		

SMILES	outcome [1]	Potency [2]	Potency [3]	Potency [4]	Potency [5]	Potency [6]	Potency [7]	outcome [8]	outcome [9]	outcome [10]
NC(N)=NC(N)=Nc1ccccc1	inactive	inactive	inactive	inactive	inactive	inactive	inactive	inactive	inactive	
CC1C(=O)N(C)C(=O)c2nc[nH]c21 (stereo unspecified)	inactive	inactive	inactive	inactive	inactive	inactive	inactive	inactive		
Cn1c(=O)c2[nH]c(C3CCCC3)nc2n(C)c1=O	inactive	inactive	inactive	inactive	inactive	inactive	inactive	inactive		
CC(/C=C/c1cccc(Oc2ccc(F)cc2)c1)N(O)C(N)=O (stereo unspecified)	inactive	inactive	inactive	inactive	inactive	inactive	inactive	inactive	inactive	
CCCn1c(=O)c2[nH]c(-c3ccc(S(=O)(=O)O)cc3)nc2n(CCC)c1=O	inactive	inactive	inactive	inactive	inactive	inactive	inactive			
O=C(O)Cc1c[nH]c2ccc(O)cc12	inactive	inactive	inactive	inactive	inactive	inactive	inactive	inactive		
COc1ccc(-c2ccc(N)[n+](CCCC(=O)O)n2)cc1	inactive	inactive	inactive	inactive	inactive	inactive	inactive	inactive	inactive	
CC(N)=NCCCC[C@@H](N)C(=O)O	inactive	inactive	inactive	inactive	inactive	inactive	inactive	inactive	inactive	
Cn1c(=O)c2c(nc(/C=C/c3cccc(Cl)c3)n2C)n(C)c1=O	inactive	inactive	inactive	inactive	inactive	inactive	inactive			
O=C(O)C1=CCCN(CCON=C(c2ccccc2)c2ccccc2)C1	inactive	inactive	inactive	inactive	inactive	inactive	inactive	inactive		
NC1CCN(O)C1=O (stereo unspecified)	inactive	inactive	inactive	inactive	inactive	inactive	inactive		inactive	inactive
O=C(O)c1cc2cc(F)ccc2[nH]1	inactive	inactive	inactive	inactive	inactive	inactive	inactive	inactive	inactive	
COc1ccccc1N1CCN(CCCNc2c(C)c(=O)n(C)c(=O)n2C)CC1	inactive	inactive	inactive	inactive	inactive	inactive	inactive	inactive	inactive	
O=C1C2C=CC=CC2=NC(=S)N1CCN1CCC(=C(c2ccc(F)cc2)c2ccc(F)cc2)CC1 (stereo unspecified)	inactive	inactive	inactive	inactive	7.08 µM (active)	inactive	inactive	inactive	inactive	
COC1(C2=NCCN2)COc2ccccc2O1 (stereo unspecified)	inactive	inactive	inactive	inactive	inactive	inactive	inactive	inactive	inactive	
CCCN(CCc1ccccc1)C1CCc2c(O)cccc2C1 (stereo unspecified)	inactive	inactive	inactive	inactive	inactive	inactive	inactive	inactive	inactive	
Nc1nc2[nH]c(=O)cnc2c(=O)[nH]1	inactive	inactive	inactive	inactive	inactive	inactive	inactive	inactive	inactive	
CSC(=N)N	inactive	inactive	inactive	inactive	inactive	inactive	inactive	inactive	inactive	
O=c1onc2n1-c1cc(Br)ccc1OC2	inactive	inactive	inactive	inactive	inactive	inactive	inactive	inactive	inactive	
CC(N)(C(=O)O)c1ccc(C(=O)O)cc1 (stereo unspecified)	inactive	inactive	inactive	inactive	inactive	inactive	inactive	inactive	inactive	
COc1ccc(C(=O)NCc2cccnc2)cc1C(=O)NCc1cccnc1	inactive	inactive	inactive	inactive	inactive	inactive	inactive	inactive	inactive	
O=C(O)[C@H]1NCCC[C@H]1C(=O)O	inactive	inactive	inactive	inactive	inactive	inactive	inactive	inactive	inactive	
Nn1nnc2ccccc21	inactive	inactive	inactive	inactive	inactive	inactive	inactive	inactive	inactive	
O=C(O)C1=CCCNC1	inactive	inactive	inactive	inactive	inactive	inactive	inactive	inactive	inactive	
NCC(O)(CS(=O)(=O)O)c1ccc(Cl)cc1 (stereo unspecified)	inactive	inactive	inactive	inactive	inactive	inactive	inactive	inactive	inactive	
COc1ccc(CCN(C)CCc2ccc(OC)c(OC)c2)cc1OC	inactive	inactive	inactive	inactive	inactive	inactive	inactive	inactive	inactive	
CCOC(=O)C12CC1/C(=N/O)c1ccccc1O2 (stereo unspecified)	inactive	inactive	inactive	inactive	inactive	inactive	inactive	inactive	inactive	
